What all share (assay): NCI-60 one-dose screen, 48 h (100 = growth as untreated, 0 = no growth, -100 = all killed)
What all share (settings): 10 µM unless noted

Experiment [1] has as its system NCI-H23 lung.
For experiment [2], the system named is NCI-H226 lung.
Experiment [3] concerns NCI-H322M lung.
For experiment [4], the system named is HOP-62 NSCLC.
In experiment [5] the test system is NCI-H460 lung.
The subject of experiment [6] is HOP-92 NSCLC.
Experiment [7] has as its system NCI-H522 lung.
Experiment [8] deals with A549/ATCC NSCLC.
Experiment [9] concerns 786-0 renal.
The test system of experiment [10] is DU-145 prostate.
In experiment [11] the test system is K-562 leukemia.
Experiment [12] relates to MALME-3M melanoma.
The subject of experiment [13] is MDA-MB-231 breast.
For experiment [14], the system named is RXF 393 renal.
For experiment [15], the system named is SF-268 CNS.
Experiment [16] has as its system SF-295 CNS.
Experiment [17] has as its system SF-539 CNS.
Experiment [18] relates to UACC-257 melanoma.
The subject of experiment [19] is M14 melanoma.
Experiment [20] deals with COLO 205 colon.

Compounds without any hit were thinned out: in the full panel of roughly 83,000, 20% have a hit.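 Single-concentration screen, 48 h exposure, 96-well plates. Endpoint: percent growth. Below 10 = active.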 Unmarked numbers belong to inactive results. Activity calls are given as the source filed them.

Consider `CC(Nc1ncnc2ccc(-c3cnc(N)nc3)cc12)c1ccccc1` (stereo unspecified), for which the growth was 50.3% in [1]; 20.6% in experiment [2]; 2.74% (active) in experiment [3]; 31.2% in experiment [4]; 35.1% in [5]; -0.545% (active) in experiment [6]. The growth in experiment [7] is 11.9%; in experiment [8], 32.7%; in experiment [9], 23.7%; in [10], 25.1%; in experiment [11], 44.5%; in experiment [12] it was 28.9%. In addition, the growth in experiment [13] is 25.4%; in experiment [14] it was -2.14% (active); in [15] it was 40.9%; in experiment [16], 29.6%; in experiment [17], 23.4%; in experiment [18] it was 77.2%. Also, the growth in experiment [19] is 48.3%.

Regarding `Nc1cc(C(=O)N/N=C\c2ccc(OC(F)F)c(OC3CCCC3)c2)nn1CC(O)c1ccccc1` (stereo unspecified), the growth in [1] was 95.7%; in experiment [2] it was 92.7%; in experiment [3] it was 103%; in experiment [4], 101%; in experiment [5], 105%; in [6] it was 84.1%. In addition, the growth is 88.9% in experiment [7]; 95.3% in [8]; 107% in [9]; 112% in experiment [20]; 105% in experiment [10]; 88.4% in [11]. The growth in [12] is 112%; in [13], 97.5%; in experiment [14], 96.3%; in experiment [15] it was 100%; in [16] it was 101%; in [17], 98.6%. Besides, the growth is 104% in [18] and 110% in experiment [19].

With `C#Cc1cc(C(=O)Nc2ccc(CNCCN3CCOCC3)c(C(F)(F)F)c2)ccc1C`, the growth is 92.2% in [1]; 95.4% in experiment [2]; 98.3% in experiment [3]; 102% in experiment [4]; 101% in [5]; 68.7% in experiment [6]. Also, the growth was 89.6% in [7]; 87.7% in experiment [8]; 80.7% in [9]; 97% in experiment [10]; 67.1% in experiment [11]; 92.1% in [12]. The growth in experiment [13] was 90.3%; in experiment [14], 74.7%; in experiment [15], 86.3%; in experiment [16], 99.6%; in [17], 93.6%; in [18] it was 98.6%. In addition, the growth in [19] is 101%.

For `CN1CCN(Cc2ccc(NC(=O)c3cncc(C#Cc4cnc5ccc(OCC6COC6)nn45)c3)cc2C(F)(F)F)CC1`, the growth in [1] was -58% (active); in experiment [2], -65.2% (active); in experiment [3] it was -36.5% (active); in experiment [4], -72.3% (active); in experiment [5], -81% (active); in experiment [6], -33.4% (active). In addition, the growth is -70.7% (active) in [7]; -68.7% (active) in experiment [8]; -85.6% (active) in experiment [9]; -83.1% (active) in [10]; 0.233% (active) in experiment [11]; -88.2% (active) in experiment [12]. Moreover, the growth in experiment [13] was -63% (active); in [14], -78.5% (active); in [15], -70.2% (active); in [16] it was -93.7% (active); in [17] it was -88.2% (active); in [18] it was -51.6% (active). Further, the growth in experiment [19] was -86.8% (active).

In the case of `CCC(=C(c1ccc(OCCN(C)C)cc1)c1ccc(OCCN(C)C)cc1)c1ccc(Cl)cc1`, the growth in experiment [1] was 21.9%; in experiment [2], 21.7%; in experiment [3], 5.04% (active); in [4], -65.7% (active); in experiment [5] it was -64.8% (active); in [6], -5.13% (active). For the same compound, the growth in experiment [7] was -48.3% (active); in [8] it was -72.3% (active); in [9] it was -80.7% (active); in [20], -67.3% (active); in experiment [10], -28.8% (active); in experiment [11], -16.7% (active). The growth in experiment [12] is -83.7% (active); in experiment [13], -79.5% (active); in experiment [14], -85.4% (active); in experiment [15], -37.1% (active); in experiment [16] it was -72.2% (active); in experiment [17], -82.8% (active). The results for the growth in experiment [18] and in experiment [19] were -69.8% (active) and -66.3% (active), respectively.

Regarding `COc1ccc(C2CC(c3cccc(OCCCCOc4cccc(C5=NOC(c6ccc(OC)cc6)C5)c4)c3)=NO2)cc1` (stereo unspecified), the growth in experiment [1] was 103%; in experiment [2], 100%; in [3], 94.7%; in experiment [4], 105%; in experiment [5], 102%; in experiment [6] it was 104%. The growth is 86.4% in experiment [7]; 88.5% in experiment [8]; 99.1% in experiment [9]; 104% in [10]; 45.1% in experiment [11]; 110% in [12]. For the same compound, the growth in experiment [13] was 99.9%; in experiment [14] it was 114%; in experiment [15], 108%; in experiment [16], 101%; in experiment [17] it was 111%; in experiment [18], 96.9%. In experiment [19], the growth is 90.5%.

With `O=C(CSc1nc2ccccc2c(=O)n1-c1ccc(Cl)c(Cl)c1)Nc1ccc(S(=O)(=O)Nc2ccc(Cl)nn2)cc1`, the growth was 91.6% in [1]; 90.9% in [2]; 91.7% in [3]; 87.8% in [4]; 99.4% in experiment [5]; 72.5% in [6]. In addition, the growth in experiment [7] was 90%; in experiment [8], 91.9%; in [9], 98.9%; in experiment [20], 94.9%; in experiment [10], 101%; in experiment [11], 96.5%. The growth in experiment [12] was 98.5%; in experiment [13] it was 90.8%; in experiment [14], 88.1%; in experiment [15] it was 100%; in experiment [16] it was 101%; in experiment [17] it was 90.7%. Further, the growth in experiment [18] is 93.5%; in experiment [19] it was 86.2%.

Regarding `C#C[C@]1(O)CC[C@H]2[C@@H]3CC=C4c5sc(Nc6cc(Cl)ccc6OC)nc5CC[C@]4(C)[C@H]3CC[C@@]21C`, the growth is 33.4% in experiment [1]; 52.4% in [2]; 53.2% in experiment [3]; 32.5% in experiment [4]; 17% in experiment [5]; -0.0409% (active) in experiment [6]. Besides, the growth in experiment [7] is 52.8%; in experiment [8], 28.7%; in experiment [9], -32.3% (active); in experiment [20] it was 21.8%; in experiment [10] it was 19.1%; in [11] it was 4.32% (active). For the same compound, the growth in experiment [12] was 12.1%; in experiment [13] it was 43.6%; in experiment [14], -74.9% (active); in experiment [15], 24.6%; in experiment [16], -62.4% (active); in [17], -22.1% (active). The results for the growth in experiment [18] and in experiment [19] were -16.3% (active) and -51.7% (active), respectively.

Values taken from PubChem BioAssay (NCI).
